Assay results reported in PubChem BioAssay (NCI).
This is part of a sample that, as a whole, favours compounds with a hit. Of some 79,000 tested, about 15% had one in any assay. Activity calls are given as the source filed them. Rule as the data show it: active = growth inhibition above about 70%; inactive = the rest.

How the values were obtained:
[1] = NCI Yeast Anticancer Drug Screen. Data for the rad50 strain (AID 155);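 also: 0% = growth of vehicle-only cultures of the same strain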; conditions: S. cerevisiae rad50 strain growth inhibition, active compounds read high
Summary of the method: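 Relative growth inhibition (compound vs vehicle) was measured in yeast with a defined repair-gene alteration.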

[2] = NCI Yeast Anticancer Drug Screen. Data for the mec2-1 strain (AID 157); conditions: S. cerevisiae mec2-1 strain, active compounds read high
Summary of the method: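 Mutant yeast (mec2-1) grown with compound; growth inhibition relative to vehicle control reported.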

[3] = NCI Yeast Anticancer Drug Screen. Data for the sgs1 mgt1 strain (AID 161);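 also: 0% = growth of cultures given vehicle only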; conditions: S. cerevisiae sgs1 mgt1 strain, active compounds read high
Summary of the method: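 Growth of a repair-deficient yeast mutant was monitored after compound treatment and expressed as inhibition relative to vehicle-treated cultures.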

[4] = NCI Yeast Anticancer Drug Screen. Data for the cln2 rad14 strain (AID 165);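 also: 0% = growth equal to vehicle treated cultures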; conditions: S. cerevisiae cln2 rad14 strain, active compounds read high
Summary of the method: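 Readout is yeast growth inhibition versus vehicle-treated controls, using a strain with cln2 and rad14 alterations exposed to compound.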

[5] = NCI Yeast Anticancer Drug Screen. Data for the bub3 strain (AID 167); conditions: S. cerevisiae bub3 mutant strain, active compounds read high
Summary of the method: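 Screening used yeast with an engineered genetic alteration affecting cell cycle control. Compound-exposed cultures were compared with vehicle cultures, and reduced growth was taken as inhibition.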

[6] = NCI Yeast Anticancer Drug Screen. Data for the mlh1 rad18 strain (AID 175); conditions: S. cerevisiae mlh1 rad18 strain growth inhibition, active compounds read high
Summary of the method: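 Genetically defined yeast (DNA repair-deficient) exposed to compounds; growth inhibition determined relative to vehicle.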

[7] = at 5.0 µM (retest, dose inferred, filed as 0.5)
[8] = at 50.0 µM (retest, dose inferred, filed as 5.0)

Measured: growth inhibition

C1CCC(C2=NC3CCCCC3SC2)CC1 (stereo not given)
inactive: [1]; [7] 5% | [2]; [7] -16% | [3]; [7] 5% | [4]; [7] 10% | [5]; [7] 6% | [6]; [7] -20%
active: [1]; [8] 98% | [1]; at 50.0 µM 92.2% | [2]; [8] 99% | [2]; at 50.0 µM 93.5% | [3]; [8] 86% | [3]; at 50.0 µM 93.9% | [4]; [8] 96% | [4]; at 50.0 µM 90.1% | [5]; [8] 98% | [5]; at 50.0 µM 92.1% | [6]; [8] 98% | [6]; at 50.0 µM 91.2%

COC(=O)c1c(C(N)=O)c(C)n(NC(=O)Nc2ccccc2)c1C
active: [1]; [8] 93% | [1]; at 50.0 µM 96.2% | [2]; [8] 95% | [2]; at 50.0 µM 85.1% | [3]; [8] 94% | [3]; at 50.0 µM 95% | [4]; [8] 91% | [4]; at 50.0 µM 81.4% | [5]; [8] 92% | [5]; at 50.0 µM 86.2% | [6]; [8] 95% | [6]; at 50.0 µM 87.8%
inactive: [1]; [7] 25% | [2]; [7] 24% | [3]; [7] 41% | [4]; [7] 32% | [5]; [7] 37% | [6]; [7] 63%

COc1ccc(C2=C/C(=C3\C(=O)Oc4ccccc4C3=O)SS2)cc1
inactive: [1]; [7] 0% | [1]; [8] 32% | [1]; at 50.0 µM -5.95% | [2]; [7] -2% | [2]; [8] 7% | [2]; at 50.0 µM -1.6% | [3]; [7] 2% | [3]; [8] 50% | [3]; at 50.0 µM -3.75% | [4]; [7] 1% | [4]; [8] 36% | [4]; at 50.0 µM 38.5% | [5]; [7] 3% | [5]; [8] 24% | [5]; at 50.0 µM -3.75% | [6]; [7] -2% | [6]; [8] 32% | [6]; at 50.0 µM 1.2%

OCC1CC[N-]CC1.OCC1CC[N-]CC1.[Cl][Pt+2]([Cl])([Cl])[Cl]
inactive: [1]; [7] 24% | [2]; [7] 5% | [3]; [7] 33% | [4]; [7] 15% | [5]; [7] 6% | [6]; [7] 40%
active: [1]; [8] 99% | [1]; at 50.0 µM 98.4% | [2]; [8] 97% | [2]; at 50.0 µM 92.6% | [3]; [8] 98% | [3]; at 50.0 µM 96.8% | [4]; [8] 98% | [4]; at 50.0 µM 92.3% | [5]; [8] 99% | [5]; at 50.0 µM 96.2% | [6]; [8] 98% | [6]; at 50.0 µM 82.5%

CCC(C)(C)C(=O)OCC(=O)c1ccc(-c2ccccc2)cc1
inactive: [1]; [7] -15% | [1]; [8] -17% | [1]; at 50.0 µM -5.8% | [2]; [7] 5% | [2]; [8] -4% | [2]; at 50.0 µM 8.25% | [3]; [7] 2% | [3]; [8] -3% | [3]; at 50.0 µM -7.4% | [4]; [7] 33% | [4]; [8] -57% | [4]; at 50.0 µM -3.35% | [5]; [7] 29% | [5]; [8] 25% | [5]; at 50.0 µM 62.2% | [6]; [7] -11% | [6]; [8] -4% | [6]; at 50.0 µM 12.8%

Oc1cc2c(cc1C(Nc1ncccn1)c1ccc(F)cc1)OCO2 (stereo not given)
inactive: [1]; [7] -1% | [1]; [8] 46% | [1]; at 50.0 µM 17.9% | [2]; [7] -1% | [2]; [8] 40% | [2]; at 50.0 µM 15.7% | [3]; [7] 0% | [4]; [7] 4% | [4]; [8] 24% | [4]; at 50.0 µM -12% | [5]; [7] -1% | [5]; [8] 64% | [5]; at 50.0 µM 44.1% | [6]; [7] 0% | [6]; at 50.0 µM 43.5%
active: [3]; [8] 77% | [3]; at 50.0 µM 79.7% | [6]; [8] 74%

CC(=O)Nc1ccc(-c2nnc(SCC(=O)Nc3ccc([N+](=O)[O-])cc3)o2)cc1
active: [5]; [8] 92% | [5]; at 50.0 µM 82% | [6]; [8] 74%
inactive: [1]; [7] -1% | [1]; [8] 45% | [1]; at 50.0 µM 33.4% | [2]; [7] -8% | [2]; [8] 65% | [2]; at 50.0 µM 39.3% | [3]; [7] 0% | [3]; [8] 62% | [3]; at 50.0 µM 46% | [4]; [7] 4% | [4]; [8] 56% | [4]; at 50.0 µM -37.9% | [5]; [7] 11% | [6]; [7] 5% | [6]; at 50.0 µM 28.4%

O=C1OC(=O)c2cc([N+](=O)[O-])cc3cccc1c23
active: [1]; [8] 97% | [2]; [8] 99% | [3]; [8] 99% | [4]; [8] 98% | [5]; [8] 99% | [6]; [8] 99% | [6]; at 50.0 µM 76.7%
inactive: [1]; [7] 3% | [1]; at 50.0 µM 22.9% | [2]; [7] 13% | [2]; at 50.0 µM 36.2% | [3]; [7] 3% | [3]; at 50.0 µM 29.2% | [4]; [7] 22% | [4]; at 50.0 µM 36.6% | [5]; [7] 21% | [5]; at 50.0 µM 47.5% | [6]; [7] 8%

O=S(=O)(c1cc(Br)ccc1O)c1cc(Br)ccc1O
active: [1]; [7] 94% | [1]; [8] 99% | [1]; at 50.0 µM 99.8% | [2]; [7] 99% | [2]; [8] 100% | [2]; at 50.0 µM 99.8% | [3]; [7] 89% | [3]; [8] 99% | [3]; at 50.0 µM 99.8% | [4]; [7] 99% | [4]; [8] 100% | [4]; at 50.0 µM 99.5% | [5]; [7] 99% | [5]; [8] 100% | [5]; at 50.0 µM 99.7% | [6]; [7] 98% | [6]; [8] 99% | [6]; at 50.0 µM 99.5%

S=C(Nc1ccccc1)NC1CCCCCCCCC1
active: [1]; at 50.0 µM 77% | [3]; at 50.0 µM 90.6% | [4]; [8] 71% | [6]; at 50.0 µM 88.7%
inactive: [1]; [7] -2% | [1]; [8] 29% | [2]; [7] -8% | [2]; [8] 42% | [2]; at 50.0 µM 54.9% | [3]; [7] 5% | [3]; [8] 53% | [4]; [7] -59% | [4]; at 50.0 µM 60.7% | [5]; [7] -5% | [5]; [8] 27% | [5]; at 50.0 µM 30.8% | [6]; [7] 0% | [6]; [8] 44%
